This passage reports myelination results from the supplement of paper PMC4840960.

The subject of the assay is E18 rat cortical neuron-glia co-culture. As to the kind of experiment: myelination (MBP fiber length per Olig2+ nucleus), % of 1 µM DAPT response (DMSO = 0) (% of DAPT); higher = more myelination, active = 50 or more. The settings on record: 1 µM; treatment time: 8 days (DIV5-DIV13). Put shortly: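 The myelination value was the continuous straight MBP fiber length per Olig2+ nucleus, scaled between 0.1 % DMSO (0) and a 1 µM positive control (100). It was measured in primary E18 rat cortical co-cultures treated with library compounds at 1 or 5 µM in myelination medium from DIV5 through DIV13. Cells were fixed in 4 % paraformaldehyde and stained for MBP, Olig2 and DAPI, and four 10X fields per well were imaged in duplicate wells.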
In the case of `CC(C)(C#N)c1cc(Cn2cncn2)cc(C(C)(C)C#N)c1` [Anastrozole], the myelination is -5.96 (inactive).

For `CO[C@@]1(NC(=O)Cc2cccs2)C(=O)N2C(C(=O)O)=C(COC(N)=O)CS[C@@H]21` [Cefoxitin], the myelination was -5.64 (inactive). In the case of `Cc1cnc(C(=O)NCCc2ccc(S(=O)(=O)NC(=O)NC3CCCCC3)cc2)cn1` [Glipizide], the myelination is 2.75 (inactive). As for `COc1ccc(CN2CCN(C(c3ccc(F)cc3)c3ccc(F)cc3)CC2)c(OC)c1OC` [Lomerizine], the myelination is 14.1 (inactive).

Turning to `CC1COc2c(N3CCN(C)CC3)c(F)cc3c(=O)c(C(=O)O)cn1c23` (stereo not drawn) [Ofloxacin], the myelination was -16.9 (inactive).

As to `CN(C)CCOC(c1ccccc1)c1ccccc1` [Diphenhydramine], the myelination was -12.1 (inactive). The result for `C/C(=C\C(=O)OCCCCCCCCC(=O)O)C[C@@H]1OC[C@H](C[C@@H]2O[C@H]2[C@@H](C)[C@H](C)O)[C@@H](O)[C@H]1O` [Mupirocin] reads -12.7 (inactive). With `CC[C@@H]1C(=O)OC[C@@H]1Cc1cncn1C` [Pilocarpine], the myelination was -24.8 (inactive).

With `CNCCC=C1c2ccccc2CCc2ccccc21` [Nortriptyline], the myelination is -1.74 (inactive).

Regarding `CC1(C)S[C@@H]2[C@H](NC(=O)[C@H](N)c3ccc(O)cc3)C(=O)N2[C@H]1C(=O)O` [Amoxicillin], the myelination is -18.6 (inactive). The result for `C=C[C@H]1CN2CC[C@H]1C[C@H]2[C@H](O)c1ccnc2ccc(OC)cc12` [Quinine] reads -1.48 (inactive); that for `C#C[C@]1(O)CC[C@H]2[C@@H]3[C@H](C)CC4=C(CCC(=O)C4)[C@H]3CC[C@@]21C` [Tibolone], -17.1 (inactive).

For the compound `C[C@@H]1C[C@H]2[C@@H]3CCC4=CC(=O)C=C[C@]4(C)[C@@]3(F)[C@@H](O)C[C@]2(C)[C@H]1C(=O)CO` [Desoximetasone], the myelination is 7.66 (inactive). Take `COc1ccc2c3c1O[C@H]1C[C@@H](O)C=C[C@@]31CCN(C)C2` [Galantamine]: the myelination was -60.3 (inactive). Regarding `N[C@@H](C(=O)N[C@@H]1C(=O)N2C(C(=O)O)=C(Cl)CS[C@H]12)c1ccccc1` [Cefaclor], the myelination is 1.34 (inactive). The result for `CC1(C)S[C@@H]2[C@H](NC(=O)COc3ccccc3)C(=O)N2[C@H]1C(=O)O` [Penicillin V] reads -3.1 (inactive). The result for `CN1CCN(C2=Nc3cc(F)ccc3Cc3ccccc32)CC1` [Fluperlapine] reads 6.96 (inactive); that for `CNC(=C[N+](=O)[O-])NCCSCc1ccc(CN(C)C)o1` [Ranitidine], -19.6 (inactive). The result for `C[C@H]1C[C@H]2[C@@H]3CCC4=CC(=O)C=C[C@]4(C)[C@@]3(F)[C@@H](O)C[C@]2(C)[C@@]1(O)C(=O)CCl` [Clobetasol] reads 7.06 (inactive); that for `CC(COc1ccccc1)N(CCCl)Cc1ccccc1` (stereo not drawn) [Phenoxybenzamine], -14.4 (inactive). Regarding `Nc1ccc(O)c(C(=O)O)c1` [Mesalamine], the myelination is -20.4 (inactive).

As for `CC12CC3CC(C)(C1)CC(N)(C3)C2` [Memantine], the myelination was 12.9 (inactive). The result for `C[C@H]1O[C@H](O[C@H]2[C@H](O)[C@@H](O)[C@@H](O[C@H]3[C@H](O)[C@@H](O)C(O)O[C@@H]3CO)O[C@@H]2CO)[C@H](O)[C@@H](O)[C@@H]1N[C@H]1C=C(CO)[C@@H](O)[C@H](O)[C@H]1O` (stereo partly drawn) [Acarbose] reads -11.8 (inactive). `Cc1[nH]c(=O)c(C#N)cc1-c1ccncc1` [Milrinone]: the myelination was -7.08 (inactive). The result for `Nc1ncn([C@@H]2O[C@H](CO)[C@@H](O)[C@H]2O)c(=O)n1` [Azacitidine] reads 3.99 (inactive); that for `CC(=O)[C@H]1CC[C@H]2[C@@H]3CCC4=CC(=O)CC[C@]4(C)[C@H]3CC[C@]12C` [Progesterone], -31.5 (inactive); that for `c1ccc2c(c1)CCCC2C1=NCCN1` (stereo not drawn) [Tyzine], -6.18 (inactive). The result for `COc1ccc(CCN(C)CCCC(C#N)(c2ccc(OC)c(OC)c2)C(C)C)cc1OC` (stereo not drawn) [Verapamil] reads -27.2 (inactive).
